Only some compounds are listed: those with a hit (about 9.2% of all), similar ones and a draw of the others.
NPC1 promoter act: activates the NPC1 promoter. 2.4% of 320,000 active. Potency, µM (doses to about 9.22 µM), for inactives: at the highest dose activation, usual class: activators. AID 485313. Huh7 NPC1 promoter luciferase reporter, 24 h; also: % of control where 0% means no effect; nearly all actives have a fitted effect of over 60% in size
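Huh7 reporter cells (NPC1 promoter driving luciferase) are dosed with compound for 24 h at 37 °C, 5% CO2; luciferase detection reagent is then added and luminescence measured after 10 min at ambient temperature.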
Rab9 prom act: Rab9 promoter activation; Huh7 Rab9 promoter-luciferase reporter, luminescence, 24 h; AID 485297; Potency, µM (highest dose often 9.22 µM), for the others: top-dose activation, negative = inhibition, hits mostly activators; 2.8% of 320,000 active; also: % of control where 0% means no effect; nearly all actives have a fitted effect of over 60% in size
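Cell-based reporter: Huh7 stable for Rab9 promoter-driven luciferase, plated in reduced-serum medium with 10% FBS at 1500 cells/well, compound-treated 24 h at 37 °C, luminescence read after 10 min reagent.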
SMN2 splice up: SMN2 splice variant enhancement. HEK293 SMN2-luciferase splicing reporter, luminescence, 30-36 h. Potency, µM (top dose mostly 46.1 µM), inactives show at the highest dose activity change, positive = activation, hits mostly activators. 2.8% of 210,000 active; also: % of control where 0% means no effect; nearly all actives have a fitted effect of over 55% in size
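HEK293 cells carry an SMN2 minigene-luciferase reporter in which exon 7 inclusion puts luciferase in frame. Cells were seeded at 2000 cells/well, attached for 10-12 hours, then exposed to compounds for 30-36 hours at 37C before ONE-Glo luminescence.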
ELG1 genotox: genotoxicity induction in ELG1-luciferase HEK293T cells; HEK293T ELG1-luciferase reporter, luminescence, 16 h; Potency, µM (series often up to 46 µM), for the others: at the highest dose activity change, positive = activation, hits mostly activators; AID 504466; 1.3% of 330,000 active; also: % of control where 0% means no effect; nearly all actives have a fitted effect of over 60% in size
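Cells (2,000/well) expressing the ELG1-luciferase fusion are dosed by pin tool and kept 16 hr at 37 °C, 5% CO2. Signal comes from ONE-Glo luciferase reagent after 30 min at room temperature.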
FLuc modulator: inhibits or activates purified firefly luciferase, miR-21 counter-screen; 6.9% of 360,000 active; purified FLuc, Km substrates, luminescence inhibition; P08659; AID 588342; Potency, µM (doses to about 57.5 µM), without a hit: at the top dose activity change, negative = inhibition, most hits filed as inhibitors;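 also: plate controls were vehicle for no effect and reference inhibitor for full effect; nearly all actives have a fitted effect of over 55% in size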
Target sequence (P08659 whole entry, looked up): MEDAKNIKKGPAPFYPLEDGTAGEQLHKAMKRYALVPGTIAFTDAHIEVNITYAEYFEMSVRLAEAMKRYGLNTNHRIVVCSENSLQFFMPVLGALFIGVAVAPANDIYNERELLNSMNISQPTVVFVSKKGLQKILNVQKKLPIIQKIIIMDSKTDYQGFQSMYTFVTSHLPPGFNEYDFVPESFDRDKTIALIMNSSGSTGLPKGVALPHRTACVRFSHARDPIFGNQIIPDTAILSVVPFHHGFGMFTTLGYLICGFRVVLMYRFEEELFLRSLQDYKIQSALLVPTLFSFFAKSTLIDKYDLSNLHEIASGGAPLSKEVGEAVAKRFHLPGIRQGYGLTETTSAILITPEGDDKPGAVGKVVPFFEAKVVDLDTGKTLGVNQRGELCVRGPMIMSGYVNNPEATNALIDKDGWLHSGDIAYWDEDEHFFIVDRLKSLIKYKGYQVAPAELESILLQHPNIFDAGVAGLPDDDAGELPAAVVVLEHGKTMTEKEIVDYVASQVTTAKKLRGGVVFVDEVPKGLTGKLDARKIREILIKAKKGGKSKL
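Purified P. pyralis luciferase, 10 nM final, with Km-level 10 uM D-luciferin and 10 uM ATP in 50 mM Tris acetate pH 7.5, 10 mM Mg acetate, 0.01% Tween-20, 0.05% BSA; 6-point qHTS titration about 60 µM downward; luminescence read.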
ELG1 DNA repair: inhibitors of ELG1-dependent DNA repair in HEK293T cells; HEK293T ELG1-luciferase reporter, luminescence, 16 h; DNA damage induced by 5-fluorouridine; Potency, µM (highest dose often 46.1 µM), for inactives: at the top dose activity change, negative = inhibition, usual class: inhibitors; 2.3% of 330,000 active; AID 504467; also: % is scaled to controls: 0 for no effect and ±100 for the full control effect; nearly all actives have a fitted effect of over 55% in size
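HEK293T cells expressing luciferase-tagged ELG1 (2,000/well) received 5-Fluorouridine plus compound or DMSO for 16 hr at 37 °C. Luciferase was read by ONE-Glo luminescence after 30 min at room temperature.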
An asterisk follows results filed as active; ? = inconclusive; · = not tested or not shown; ! = not active in a repeat; [ ] = another dose, or the depositor's remark. Calls follow the shape of the dose curve; as a rule, active = well fitted curve in the direction sought with a large enough effect; inconclusive = small, poorly fitted or top-dose-only effect, or another doubt; inactive = no such curve, though single readings can be large; an effect the other way counts as inactive or inconclusive. Potency is read from the fitted curve at half-maximal effect.

SMILES	NPC1 promoter act	Rab9 prom act	SMN2 splice up	ELG1 genotox	FLuc modulator	ELG1 DNA repair
COc1ccc(NC(=O)CSCc2cnn(-c3ccccc3)c2-n2cccc2)cc1	·	·	·	·	4.5%	·
O=C(O)/C=C\C(=O)Nc1ccc(OC(F)F)cc1	-2.2%	-5.9%	0.9%	0.7%	?	1.9%
Cn1c(CCc2ccc(N)cc2)nc2ccccc21	3.16µM*	1.58µM*	11.2µM*	?	12µM*	?
CCc1ccc(-n2nc(CO)c(C(=O)NCc3ccccc3OC)n2)cc1	·	·	15.6%	·	-11.2%	·
Oc1csc(Cc2nc(-c3ccc(Br)cc3)cs2)n1	3.16µM*	3.55µM*	?	?	?	?
O=C(NCCc1ccccc1)C1CCN(Cc2cc3ccccc3n2Cc2ccccc2)CC1	·	·	·	·	0.8%	·
c1ccc(-c2cn(-c3ccccc3)c3[n+]2CCCS3)cc1	-5.9%	-19.6%	·	-14.6%	-0.3%	20.6µM*
O=C(O)c1ccccc1SCc1nc2ccccn2c1Br	-0.4%	0.5%	6.3%	1.9%	?	7.8%
Nn1c(COc2cccc(Cl)c2)nc2ccccc2c1=O	15.6%	25.4%	?	8.9%	?	?
CC(C)C(=O)Nc1cccc(C(=O)Nc2nnc(C(C)(C)C)s2)c1	0.7%	11.3%	-6.4%	2.0%	13.5µM*	18.2%
CSc1cccc(-n2nnc(-c3nsc(NC(=O)c4cccs4)n3)c2C)c1	·	·	·	·	2.69µM*	·
NC(=O)C1CCN(C(=O)CN2C(=O)c3ccccc3S2(=O)=O)CC1	2.2%	-1.9%	-14.1%	2.9%	5.3%	-0.5%
Cc1ccc(OCC(=O)N/N=C\c2cn(Cc3ccccc3)c3ccccc23)cc1C	-0.7%	6.8%	-27.5%	-3.5%	0.2%	-14.1%
COc1ccccc1N1CCN(/N=C/c2cccc(O)c2)CC1	18.6%	?	6.1%	?	13.5µM*	?
COc1ccc(-c2nc3ccccc3o2)cc1NC(=O)COc1ccc(C(C)(C)C)cc1	·	·	5.01µM*	·	-1.2%	·
Cc1cc(C)cc(C(=O)NC(=S)Nc2ccc3c(c2)OCCO3)c1	?	?	·	?	6.75µM*	?
Cc1ccc(NC(=O)CSc2nncc3ccccc23)cc1	-6.2%	2.9%	·	-0.5%	-24.7%	0.0%
O=C(CN1CCN(S(=O)(=O)c2cccc(Br)c2)CC1)N1CCCCC1	4.3%	1.8%	·	0.0%	1.8%	-1.1%
COC(=O)C1=CO[C@@H](O[C@H]2OC(CO)C(O)C(O)C2O)C2C1CC(O)C2C (stereo not given in full)	·	·	-5.5%	·	·	·
CCc1noc(C)c1C(=O)Nc1nc(-c2ccc(OC)c(OC)c2)cs1	-4.0%	-7.0%	·	-38.9%	-12.9%	?
CCN(c1ccccc1)S(=O)(=O)c1nnc(NC(=O)c2ccco2)s1	1.6%	-0.2%	·	-0.6%	0.213µM*!	0.4%
CC(C)COC(=O)c1ccc(NC(=O)C2C3CCC(C3)C2C(=O)O)cc1 (stereo not given)	3.98µM*	1.12µM*	21.3%	?	16.9µM*	?
O=C(OC1CCN(c2ncc(C(F)(F)F)cc2Cl)CC1)c1ccc(Cl)cc1	-3.0%	0.6%	4.2%	-0.4%	-1.0%	4.1%
CCCCOc1ccc(C(=O)Nc2cccc(C)n2)cc1	3.55µM*	?	?	12.7%	3.01µM*	?
Fc1ccc(-c2cc(-c3nc(-c4ccc(Cl)cc4)no3)[nH]n2)cc1	·	·	·	·	-1.2%	·
SMILES	NPC1 promoter act	Rab9 prom act	SMN2 splice up	ELG1 genotox	FLuc modulator	ELG1 DNA repair
O=C(NC1CCCC1)c1cccc(S(=O)(=O)N2CCOCC2)c1	0.3%	-0.1%	·	1.3%	-0.9%	2.7%
COC(=O)c1c(Oc2ccc(C(C)=O)cc2)nnc(-c2ccccc2)c1-c1ccccc1	·	·	99.9%	·	-15.3%	·
Cc1cccc(NS(=O)(=O)c2ccc(C)c(C(=O)OCC(=O)Nc3cc(C)on3)c2)c1	0.3%	-0.3%	20µM*	-5.1%	2.5%	6.7%
COc1cc(OC)cc(C(=O)O/N=C(\N)c2ccccn2)c1	0.891µM*	0.631µM*	·	?	6.75µM*	?
COc1ccc(NC(=O)Cn2ccn(Cc3ccccc3)c(=O)c2=O)cc1Cl	·	·	·	·	-6.2%	·
O=C(Nc1cccc(C(=O)N2CCN(Cc3ccccc3)CC2)c1)c1ccccc1	-0.6%	4.2%	-14.7%	-12.9%	-19.0%	20.6µM*
O=C(Nc1ccc2oc(-c3cccnc3)nc2c1)c1ccc(-c2cccc(OC(F)(F)F)c2)o1	·	·	-17.3%	·	-3.3%	·
COc1cc2cc(CN(Cc3cccnc3)C(=O)NCc3ccccc3)c(=O)[nH]c2cc1OC	0.7%	-0.1%	43.0%	1.0%	-0.6%	?
Cc1cc(C)c(S(=O)(=O)N2CCC(N3CCN(Cc4ccc(F)cc4)C(=O)C3=O)CC2)c(C)c1	·	·	·	·	-0.1%	·
Nc1ccc(-c2ccc3ccccc3n2)cc1	1.46µM*	1.3µM*	3.16µM*	·	·	·
Cc1cccc(OCc2nc3ccccc3n2C)c1	?	?	·	?	23.9µM*	?
Cn1nnc2cc(C(=O)Nc3ccc4ccccc4c3)ccc21	0.891µM*	0.398µM*	3.16µM*	2.31µM*	1.9µM*	?
Cc1cc(C)c2c(N=NN3CCCCC3)[nH]nc2n1	20.1%	22.9%	1.0%	17.3%	19µM*	?
Cc1ccc(S(=O)(=O)N2CCOCC2)cc1NC(=O)c1cc2c(s1)CCC2	-1.6%	-4.4%	-15.6%	-4.7%	0.7%	23.1µM*
Cc1ccc2nc(-c3ccc(NC(=O)c4ccc(N)cc4)c(S(=O)(=O)O)c3)sc2c1	·	·	3.98µM*	·	·	·
COc1cccc(NC(=O)Nc2ccccc2C(N)=O)c1	-2.1%	-5.5%	21.6%	0.1%	21.3µM*	17.6%
N#C/C(=C(/O)c1ccco1)c1nc2ccccc2[nH]1	15.9%	?	-34.3%	2.4%	19µM*	-1.3%
COc1cccc(C(=O)Nc2nc(C)cs2)c1	3.16µM*	2.51µM*	11.2µM*	15.9%	6.75µM*	?
Nc1cc2sc(-c3ccc(C(=O)O)cc3)nc2cc1Cl	0.794µM*	0.562µM*	1.41µM*	?	0.675µM*	?
CN(C)c1nc(OCCNC(=O)COc2ccc(Cl)cc2Cl)nc(N2CCOCC2)n1	3.6%	-10.2%	7.8%	0.0%	3.1%	?
CCOc1cc(C(=O)O/N=C(\N)c2ccc([N+](=O)[O-])cc2)cc(OCC)c1OCC	-5.3%	2.5%	6.2%	0.9%	2.6%	?
O=c1c(-c2ccccc2)c[nH]n1-c1cccc([N+](=O)[O-])c1	?	?	·	17.9%	15.1µM*	?
